Laboratory results reported in the supplement of paper PMC11624193, “Coupling cellular drug-target engagement to downstream pharmacology with CeTEAM” (Nature Communications, 2024).
Structures can show the parent of a compound that is named as a salt. Unmarked numbers belong to inactive results.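 How the source made its calls: active = log2 fold change beyond 2 SD from the library mean after excluding viability outliers; inactive = within 2 SD.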

Molecular target: PARP1 L713F-nLuc biosensor (HCT116) (UniProt P09874)
Sequence (P09874 whole entry L713F, looked up): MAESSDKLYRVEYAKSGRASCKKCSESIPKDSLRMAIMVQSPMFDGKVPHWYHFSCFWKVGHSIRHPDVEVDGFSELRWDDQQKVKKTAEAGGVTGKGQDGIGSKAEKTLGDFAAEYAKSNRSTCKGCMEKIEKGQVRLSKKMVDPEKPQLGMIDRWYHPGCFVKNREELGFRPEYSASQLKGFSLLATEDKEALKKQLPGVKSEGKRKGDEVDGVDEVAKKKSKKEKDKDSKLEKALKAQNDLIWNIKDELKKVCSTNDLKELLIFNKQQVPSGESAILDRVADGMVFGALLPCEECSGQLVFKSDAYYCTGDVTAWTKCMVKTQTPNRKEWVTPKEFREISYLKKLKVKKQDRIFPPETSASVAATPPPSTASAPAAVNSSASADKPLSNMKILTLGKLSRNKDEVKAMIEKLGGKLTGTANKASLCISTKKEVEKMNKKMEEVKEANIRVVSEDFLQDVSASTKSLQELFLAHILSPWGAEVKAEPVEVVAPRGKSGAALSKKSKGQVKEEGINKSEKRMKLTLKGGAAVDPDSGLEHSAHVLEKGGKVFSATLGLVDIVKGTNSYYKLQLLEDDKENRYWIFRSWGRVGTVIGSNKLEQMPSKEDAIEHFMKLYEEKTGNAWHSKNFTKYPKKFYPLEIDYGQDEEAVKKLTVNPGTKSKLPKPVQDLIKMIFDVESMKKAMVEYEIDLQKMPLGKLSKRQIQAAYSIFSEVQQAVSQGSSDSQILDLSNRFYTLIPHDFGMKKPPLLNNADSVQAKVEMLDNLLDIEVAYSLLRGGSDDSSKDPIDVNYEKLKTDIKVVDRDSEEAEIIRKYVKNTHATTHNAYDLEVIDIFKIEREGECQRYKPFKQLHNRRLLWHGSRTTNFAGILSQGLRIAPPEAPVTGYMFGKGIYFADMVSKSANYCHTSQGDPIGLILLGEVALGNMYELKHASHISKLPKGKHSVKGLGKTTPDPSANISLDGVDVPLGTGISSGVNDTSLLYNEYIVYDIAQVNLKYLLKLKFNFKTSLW
Assay: PARP1 L713F-nLuc/akaLuc ratio relative to DMSO control (biosensor stabilization) (fold change); higher = more PARP1 biosensor stabilization (target engagement / stabilizer), active = hit call of the paper
Conditions: stock concentration (mM; final µM = stock mM x 1): 10; 24 h

Row | SMILES | PARP1 L713F-nLuc/akaLuc ratio
1 | O=C(/C=C/c1ccc(O)c(O)c1)O[C@@H]1C[C@](O)(C(=O)O)C[C@@H](O)[C@H]1O [Chlorogenic acid] | 1.16
2 | CN(C)CCCCC(=O)Nc1ccc(NC(=S)NC(=O)c2ccc(C(C)(C)C)cc2)cc1 [Tenovin-6 (Hydrochloride)] | 0.665
3 | CC[C@]1(O)C[C@@H]2CN(CCc3c([nH]c4ccccc34)[C@@](C(=O)OC)(c3cc4c(cc3OC)N(C)[C@H]3[C@@](O)(C(=O)OC)[C@H](OC(C)=O)[C@]5(CC)C=CCN6CC[C@]43[C@@H]65)C2)C1 [Vinblastine sulfate] | 1.03
4 | O=C(/C=C/N1C[C@H]2C[C@@H]1CN2c1ccccn1)c1ccccc1O | 1.3
5 | Cc1ccc(C(=O)Nc2ccc(Oc3cc4cnn(C)c4cc3-c3cn[nH]c3)c(F)c2)c(=O)n1-c1ccc(F)cc1 | 1.52
6 | Cc1nc(F)ccc1-c1cc(Cn2ccn(C)c2=N)cc(C(=O)NCc2ccc(Cl)c(Cl)c2)c1 | 0.928
7 | N=C(N)c1ccc(-c2ccc(-c3ccc(C(=N)N)cc3)o2)cc1 [Furamidine (dihydrochloride)] | 0.717
8 | CC(=O)N(O)CCCCCNC(=O)CCC(=O)N(O)CCCCCNC(=O)CCC(=O)N(O)CCCCCN [Deferoxamine mesylate] | 0.984
9 | C=C(C)[C@@H]1CCC(C)=C[C@H]1C1=C(O)C(=O)C(CCCCC)=C(NCc2ccccc2)C1=O | 1.39
10 | NC(=O)c1cccc2cn(-c3ccc([C@@H]4CCCNC4)cc3)nc12 [Niraparib (MK-4827)] | 6.42 (active)
